The experiment relates to FXR:RXRa (NR concentration 270 nM, RXRa partner concentration 90 nM). Kind of experiment: PBM binding z-score (relative to random genomic background probes); higher = stronger binding; sequences stand for … in GC…GCGATTGACAGCGTAGAATGAAGG
Put shortly:
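Binding z-scores were set against random background probes. The data came from custom Agilent 4×180K protein-binding microarrays carrying double-stranded probes with 34-nt variable regions, incubated 1 h with ligand-free nuclear receptor dimers. Partner-specific antibodies detected binding, and scanned fluorescence was regression-normalized.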
For the sequence CAAACTAGGTCACCGGAAGGTCCAAGTCCGCATG, the PBM binding z-score is 4.24.
The sequence TCTTGTAGATCATTAGAGGTTAAGAAAGTGCGCT had a PBM binding z-score of 1.06.
With TCTTGTAGATCAACAGGAGGCTAAGAAAGATCGA the figure was -0.113; with TTAACAAGGTGAGCTGAGGTCGTTGATCCAACTC, 1.71; with ACAGACAGGTGAGTGAAGCTAACTCAGCTGGACG, -0.673.
The sequence GCTGCTAGGTCAGGTTGGTCAGCTTACGGGTACG showed a PBM binding z-score of 1.11.
The sequence ACTAGCAGGCCAAGTTTGGGTCACACAAACAAAG registered a PBM binding z-score of 0.341.
Take TCTTGTAGATCAATAGCGGTTAAGAAAGTGCGCT: the PBM binding z-score stood at 0.25.
With ATCTCGAGGTAAGACTCAGTTCAGTGAAGAACGC the figure was 0.0769; with AGAATGAGGTTAATATCAGGGAAACAGAATACAT, 1.64.
As for GCTAGCAGGCCATTTGGGTCATTCAATGACGGGC, the PBM binding z-score stood at 0.317.
For GATACAGGGCCAAGGCCAGAGTACGCGTATTGAT, the PBM binding z-score was -0.68.
In turn, CGAAATAGGTCAAGGACAGTGAATCTCCGCACGC registered a PBM binding z-score of 5.6.
Sequence ATCTCTAGGTAAACAAGTTCAGTGAATGCCGAAC had a PBM binding z-score of 0.431.
The sequence AGATGTAGGTTATCGGGTCATTCAGTTTGCGCAT returned a PBM binding z-score of 3.31.
The sequence TCGTGTAGGTTAGTCGGGGCATTCAGCCAACATA gave a PBM binding z-score of 0.782.
The sequence TCTCAAAGTTCAAAGGTAACGTAAGTATCCACAC registered a PBM binding z-score of 6.76.
With TCATATAGGTAAACAGATGAAAGTCCGTAAGTTA the figure was 1.23; with CCTGCTAGGTCAGTGGTCAGCTAAAGCAGCTCGC, 0.953.
TAAACAGGGTCAAAGGCCAGAGTACGAATGTCGA returned a PBM binding z-score of 7.35.
AGGACGAGGGCACGCTGAGTTGATAGCAGAGTAG showed a PBM binding z-score of 0.954.
The sequence GATACAGGGTCAGCTGGAGGCCAGAGTATGGAAA showed a PBM binding z-score of 5.07.

The record behind these values is the supplement of paper PMC6555819.
